The structures appear in SMILES notation. Active and inactive are the calls of the source. No rule for the calls is given here.

The experiment deals with Pantothenate synthetase (Mycobacterium tuberculosis (strain ATCC 25618 / H37Rv)) (UniProt P9WIL5). In words: Coupled enzyme confirmation of inhibitors against recombinant Mtb PanC (AID 375).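 Also: 0% = full reaction with vehicle and 100% = no enzyme background.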 Particulars: coupled enzyme assay; at 10 µM, stronger effect = higher value.
Sequence of Pantothenate synthetase (Mycobacterium tuberculosis (strain ATCC 25618 / H37Rv)) (P9WIL5 whole entry, looked up): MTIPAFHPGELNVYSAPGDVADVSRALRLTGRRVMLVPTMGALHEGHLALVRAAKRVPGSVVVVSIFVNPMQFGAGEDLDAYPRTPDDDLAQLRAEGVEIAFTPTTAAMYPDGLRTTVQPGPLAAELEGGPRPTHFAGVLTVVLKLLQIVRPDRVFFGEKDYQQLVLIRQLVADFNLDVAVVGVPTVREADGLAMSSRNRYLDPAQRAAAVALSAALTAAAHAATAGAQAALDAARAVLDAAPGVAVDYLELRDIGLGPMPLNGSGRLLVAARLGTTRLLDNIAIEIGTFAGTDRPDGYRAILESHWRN
For the compound `CCOCCn1c(CN2CCN(c3cccc(Cl)c3)CC2)nc2c1c(=O)n(C)c(=O)n2C`, the inhibition was 4% (inactive).

For the compound `CC(=O)OCC(=O)[C@@]12OC(C)(C)O[C@@H]1C[C@H]1[C@@H]3C[C@H](F)C4=CC(=O)C=C[C@]4(C)[C@@]3(F)[C@@H](O)C[C@@]12C`, the inhibition is 1% (inactive).

As to `Cc1nc2ncnn2c(C)c1CCC(=O)NCCCN1CCN(c2cccc(Cl)c2)CC1`, the inhibition is 0% (inactive).

On to `CCS(=O)(=O)N1CCCC(C(=O)NCc2ccccc2Cl)C1` (stereo not given), for which the inhibition was 2% (inactive).

With `CCC(c1nnc(SCC(=O)Nc2ccc(C(=O)Nc3ccccc3OC)cc2)o1)N(C)C` (stereo not given), the inhibition is 0% (inactive).

With `O=C(CSc1nnc(-c2cccs2)o1)NCC1CN(Cc2ccccc2)CCO1` (stereo not given), the inhibition is 0% (inactive).

With `CC(C)(C)C(=O)/C=C(\N)c1ccccn1`, the inhibition is 2% (inactive).

With `O=C(O)CC1SC(=Nc2cccc(C(F)(F)F)c2)NC1=O` (stereo not given), the inhibition is 0% (inactive).

Take `c1ccc(CNC2=NCCC2)nc1`: the inhibition is 0% (inactive).

Consider `COc1ccc(/C(O)=C2/C(=O)C(=O)N(CCCN(C)C)C2c2ccco2)cc1Cl` (stereo not given), for which the inhibition is 0% (inactive).

As for `CCOc1ccc(C(=O)N2CCN(C(=O)c3ccco3)CC2)cc1OCC`, the inhibition is 1% (inactive).

As to `Cc1nc2ncnn2c(Nc2ccc3c(c2)OCCO3)c1C`, the inhibition is 3% (inactive).

In the case of `CCOC(=O)C1CCN(c2c(N3CCCC(C(=O)OCC)C3)c(=O)c2=O)CC1` (stereo not given), the inhibition was 6% (inactive).

Regarding `CC(=O)c1cccc(NC(=O)N2C3CCC2CC(O)(c2cccnc2)C3)c1` (stereo not given), the inhibition was 0% (inactive).

As for `O=C(CSc1nc2cc(S(=O)(=O)N3CCOCC3)ccc2o1)NC1CCCc2ccccc21` (stereo not given), the inhibition is 0% (inactive).

For the compound `CC1Cc2nc(SCC(N)=O)n(Cc3ccccc3)c(=O)c2S1` (stereo not given), the inhibition was 0% (inactive).

As for `O=C(c1ccco1)N1CCN(c2nc(C(F)(F)F)nc3c2nnn3Cc2ccccc2)CC1`, the inhibition was 0% (inactive).

For `O=S(=O)(NCC(O)COCc1ccco1)c1cccs1` (stereo not given), the inhibition is 2% (inactive).

Turning to `Cc1cccc2cc(C(c3nnnn3C(C)(C)C)N3CCN(C(=O)c4ccco4)CC3)c(=O)[nH]c12` (stereo not given), the inhibition is 6% (inactive).

For `CCCS(=O)(=O)N1CCN(C(=O)c2cccs2)CC1`, the inhibition is 0% (inactive).

For the compound `CN1C(=O)c2c(sc3c2CCCC3)NC1c1ccccc1O` (stereo not given), the inhibition is 0% (inactive).

Consider `Cc1noc(C)c1S(=O)(=O)NCCN1CCN(c2ccccc2)CC1`, for which the inhibition was 4% (inactive).

With `CC(=O)NC1(c2nnnn2CCOC(=O)Nc2ccc(Cl)cc2)CCCCC1`, the inhibition was 1% (inactive).

Regarding `CC1CCc2cc(F)cc3c(=O)c(C(=O)O)cn1c23` (stereo not given), the inhibition was 2% (inactive).

For `CCOC(=O)c1ccc(NS(=O)(=O)c2cccc3nsnc23)cc1`, the inhibition is 8% (inactive).

For the compound `CN1CCc2c(sc3c2c(=O)n(-c2ccccc2)c2nnc(SCc4ccccc4)n32)C1`, the inhibition was 4% (inactive).

Regarding `O=C(Cn1cnc2c(cnn2-c2ccc(F)cc2)c1=O)N1CCN(c2ccccc2)CC1`, the inhibition is 0% (inactive).

Consider `CCCn1c(N2CCN(CC(=O)Nc3ccc4c(c3)OCCO4)CC2)nc2ccccc21`, for which the inhibition was 6% (inactive).

As for `CC1=C(C(=O)Nc2ccccc2)C(c2cccs2)C(C#N)=C(SCC#N)N1` (stereo not given), the inhibition is 5% (inactive).

Regarding `Cc1ccc(S(=O)(=O)Nc2nc3ccccc3nc2NCc2ccco2)cc1`, the inhibition was 3% (inactive).

For `COc1ccccc1N=Cc1nc(-c2ccccc2)oc1OC(C)=O`, the inhibition is 0% (inactive).

As for `Cc1ccc(C)c(NC(=O)CSc2nnc(-c3ccccc3)o2)c1`, the inhibition is 5% (inactive).

Regarding `COc1ccccc1CN1C(=S)SC(C)(C)C1NO` (stereo not given), the inhibition is 0% (inactive).

As to `COc1ccccc1N1CCN(Cc2nc(N)nc(Nc3ccc(C)c(Cl)c3)n2)CC1`, the inhibition is 3% (inactive).

Turning to `CC(C)Oc1ccc(N2CC(C(=O)Nc3ccccc3F)CC2=O)cc1` (stereo not given), the inhibition is 0% (inactive).

Consider `Cc1nn(C)c(C)c1CN(C)C(=O)c1cc2nc(-c3ccco3)cc(C(F)(F)F)n2n1`, for which the inhibition was 0% (inactive).

As to `COc1ccc(NC(=O)CSc2nnc(-c3ccccc3)n2N)cc1`, the inhibition is 0% (inactive).

Regarding `CN(C)/C=C(\C#N)c1nc2ccccc2[nH]1`, the inhibition was 0% (inactive).

`CN(Cc1cccs1)C(=O)CCc1ccc(S(=O)(=O)N2CCOCC2)cc1`: the inhibition is 1% (inactive).

Regarding `O=C(CCn1c(=O)oc2ccccc21)NCCN1CCc2ccccc2C1`, the inhibition is 0% (inactive).

The values above are taken from PubChem BioAssay.
